Activity calls are given as the source filed them.

Composite z-score and z-score data for six compounds are collected here from PubChem BioAssay.

The subject of experiment [1] is Plasmodium falciparum Sir2 (PF13_0152, Sir2A). As to the kind of experiment: pfSir2 binders on small-molecule microarrays, primary screen, biochemical, small-molecule microarray, 635 nm fluorescence (AID 1098).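 Note: score merges spot fluorescence intensity with its signal-to-noise ratio.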 As to conditions: small-molecule microarray binding, fluorescence 635 nm; higher = more signal.
Experiment [2] can be described thus: small-molecule microarray binders of probe aDKK1, primary screen, biochemical, biotinylated probe, 635/667 nm fluorescence (AID 1099).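 Note: score merges 667nm spot fluorescence with signal to noise across triplicate slides.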 As to conditions: higher = more signal.
The nature of experiment [3]: small-molecule microarray binders of probe aCHRDL2, primary screen, biochemical, biotinylated probe, 635/667 nm fluorescence (AID 1100). As to conditions: higher = more signal.
A short description of experiment [4]: splicing luciferase reporter signal modulators, primary screen, spliceosome inhibition project, cell-based, HEK293, splice +/- reporter (AID 1101).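 Note: HEK293 cells carrying a splicing-competent luciferase reporter gene; test concentration not given here.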 As to conditions: luminescence, 24 h, higher = more signal, called active from +8 up or from −8 down. On the technique in general: Reporter assays use an easily measured gene product as a stand-in for the process of interest.

For experiment [5], the target named is Fibroblast growth factor 10 (Homo sapiens) (UniProt O15520). Description: FGF10 binders on small-molecule microarrays, primary screen, biochemical, small-molecule microarray, 635 nm fluorescence (AID 1102). The following applies: FGF10 binding, fluorescence 635 nm, higher = more signal.
Sequence of Fibroblast growth factor 10 (Homo sapiens) (O15520 whole entry, looked up): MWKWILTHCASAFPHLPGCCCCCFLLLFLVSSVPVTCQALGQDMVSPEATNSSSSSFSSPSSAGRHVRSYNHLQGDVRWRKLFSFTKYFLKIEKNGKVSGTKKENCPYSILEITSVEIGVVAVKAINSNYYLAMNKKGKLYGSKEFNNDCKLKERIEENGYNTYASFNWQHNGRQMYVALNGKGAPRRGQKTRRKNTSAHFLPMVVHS
In experiment [6] the test system is glycogen synthase kinase-3 (GSK3A per assay name; protocol says GSK3B). As to the kind of experiment: GSK3 binders on small-molecule microarrays, primary screen, biochemical, small-molecule microarray, 635 nm fluorescence, GSK3A (AID 1103). Note: the record names both GSK3A and GSK3B. As to conditions: small-molecule microarray binding, fluorescence 635 nm; higher = more signal.
The target in experiment [7] is Epidermal growth factor receptor (Homo sapiens) (UniProt P00533). As to the kind of experiment: EGFR binders on small-molecule microarrays, primary screen, biochemical, small-molecule microarray, 635 nm fluorescence (AID 1104).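 Note: score merges 667 nm emission intensity with spot signal to noise over triplicate slides.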 As to conditions: EGFR binding, higher = more signal.
Sequence of Epidermal growth factor receptor (Homo sapiens) (P00533 whole entry, looked up): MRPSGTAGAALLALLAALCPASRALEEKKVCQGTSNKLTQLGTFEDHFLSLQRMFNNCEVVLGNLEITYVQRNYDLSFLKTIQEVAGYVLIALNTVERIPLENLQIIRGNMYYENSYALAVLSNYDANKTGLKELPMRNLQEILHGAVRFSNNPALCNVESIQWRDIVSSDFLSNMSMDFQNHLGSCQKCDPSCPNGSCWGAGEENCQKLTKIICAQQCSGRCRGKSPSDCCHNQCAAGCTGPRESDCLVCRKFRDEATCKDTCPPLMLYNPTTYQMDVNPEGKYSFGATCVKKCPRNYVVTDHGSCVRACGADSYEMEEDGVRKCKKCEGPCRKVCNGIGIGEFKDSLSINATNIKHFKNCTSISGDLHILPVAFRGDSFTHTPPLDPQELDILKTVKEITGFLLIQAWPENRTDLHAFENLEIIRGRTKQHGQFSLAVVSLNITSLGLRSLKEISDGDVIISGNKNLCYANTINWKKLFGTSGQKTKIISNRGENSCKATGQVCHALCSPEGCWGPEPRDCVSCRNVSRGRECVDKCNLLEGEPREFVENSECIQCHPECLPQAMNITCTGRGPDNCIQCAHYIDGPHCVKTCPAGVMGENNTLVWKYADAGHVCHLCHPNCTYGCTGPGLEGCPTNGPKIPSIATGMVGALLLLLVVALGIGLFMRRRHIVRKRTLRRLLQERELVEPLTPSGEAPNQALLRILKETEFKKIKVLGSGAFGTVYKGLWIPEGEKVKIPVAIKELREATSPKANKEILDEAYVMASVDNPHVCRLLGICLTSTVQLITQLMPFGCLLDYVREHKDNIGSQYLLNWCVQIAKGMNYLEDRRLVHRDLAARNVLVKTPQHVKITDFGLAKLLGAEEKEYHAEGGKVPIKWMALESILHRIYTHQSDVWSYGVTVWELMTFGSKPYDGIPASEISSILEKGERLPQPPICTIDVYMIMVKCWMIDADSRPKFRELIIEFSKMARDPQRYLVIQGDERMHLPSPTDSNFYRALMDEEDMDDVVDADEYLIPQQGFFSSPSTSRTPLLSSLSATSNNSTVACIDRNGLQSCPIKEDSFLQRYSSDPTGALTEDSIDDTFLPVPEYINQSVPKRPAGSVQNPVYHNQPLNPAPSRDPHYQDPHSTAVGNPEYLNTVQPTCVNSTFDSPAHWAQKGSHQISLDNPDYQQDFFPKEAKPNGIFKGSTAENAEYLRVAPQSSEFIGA
The target in experiment [8] is Follistatin-related protein 3 (Homo sapiens) (UniProt O95633). Description: FSTL3 binders on small-molecule microarrays, primary screen, biochemical, small-molecule microarray, 635 nm fluorescence (AID 1105).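 Note: score merges emission near 667 nm and signal to noise per printed spot across three slides.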 The following applies: FSTL3 binding, higher = more signal.
Sequence of Follistatin-related protein 3 (Homo sapiens) (O95633 whole entry, looked up): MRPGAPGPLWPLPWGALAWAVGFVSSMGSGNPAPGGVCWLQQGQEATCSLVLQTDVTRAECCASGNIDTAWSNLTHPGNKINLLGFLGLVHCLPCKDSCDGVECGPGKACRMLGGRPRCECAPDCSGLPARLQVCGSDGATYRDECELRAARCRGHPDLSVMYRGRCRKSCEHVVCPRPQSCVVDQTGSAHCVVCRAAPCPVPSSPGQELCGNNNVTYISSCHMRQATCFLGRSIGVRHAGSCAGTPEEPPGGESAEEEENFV
Experiment [9] has as its target Dickkopf-related protein 1 (Homo sapiens) (UniProt O94907). As to the kind of experiment: DKK1 binders on small-molecule microarrays, primary screen, biochemical, small-molecule microarray, 635 nm fluorescence scan (AID 1106).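 Note: score merges emission near 667 nm with signal to noise over three replicate slides.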 The following applies: DKK1 binding, higher = more signal.
Experiment [10] has as its system Inhibin beta A chain (activin A). Description: INHBA (activin A) binders on microarrays, primary screen, biochemical, small-molecule microarray, 635 nm fluorescence scan (AID 1107).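 Note: mouse activin A protein probed at 4.33 µg/mL on printed slides; score merges bound-protein fluorescence near 667 nm with spot signal-to-noise.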 As to conditions: small-molecule microarray binding, higher = more signal.
The test system of experiment [11] is Human papillomavirus type 1a protein E7 (residues 44-93). As to the kind of experiment: HPV1a E7 fragment binders on microarrays, primary screen, biochemical, small-molecule microarray, residues 44-93, 635 nm fluorescence (AID 1108).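 Note: E7 fragment applied at 1 µg/mL in TBST for 1 h at 4 C; score combines spot fluorescence with its signal to noise ratio.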 The following applies: small-molecule microarray binding, fluorescence 635 nm; higher = more signal.
The nature of experiment [12]: modulators of HCV replicon luciferase signal, primary screen, HCV replication inhibitor project, Huh7 cells, luciferase reporter (AID 1109).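 Note: huh7 hepatoma cells harbouring a luciferase neomycin HCV replicon reporter; luciferase luminescence as measure of HCV replicon replication; test concentration not given here.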 As to conditions: 48 h, higher = more signal. For orientation: Replicon systems follow genome replication, usually without infectious particles.
In experiment [13] the target is Left-right determination factor 2 (Homo sapiens) (UniProt O00292). As to the kind of experiment: LEFTY2 binders on small-molecule microarrays, primary screen, biochemical, small-molecule microarray, 635 nm fluorescence scan (AID 1110). The following applies: LEFTY2 binding, higher = more signal.
Sequence of Left-right determination factor 2 (Homo sapiens) (O00292 whole entry, looked up): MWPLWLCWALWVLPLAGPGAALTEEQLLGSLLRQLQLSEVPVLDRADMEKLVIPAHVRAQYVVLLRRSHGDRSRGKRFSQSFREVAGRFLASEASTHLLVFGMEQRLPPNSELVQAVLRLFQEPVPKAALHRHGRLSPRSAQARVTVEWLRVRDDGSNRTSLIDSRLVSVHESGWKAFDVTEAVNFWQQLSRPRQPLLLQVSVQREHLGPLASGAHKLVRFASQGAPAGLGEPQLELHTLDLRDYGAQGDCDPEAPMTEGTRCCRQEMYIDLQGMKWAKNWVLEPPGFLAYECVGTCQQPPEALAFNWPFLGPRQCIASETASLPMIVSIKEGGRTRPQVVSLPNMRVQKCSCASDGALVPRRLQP
The target in experiment [14] is Calmodulin-1 (Homo sapiens) (UniProt P0DP23). Description: CALM1 binders on microarrays, EGTA buffer, profiling panel, biochemical, small-molecule microarray, Cy5-labelled CALM1 (AID 1111).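 Note: labelled calmodulin applied in Tris saline Tween buffer holding calcium plus EGTA and DTT.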 The following applies: Cy5-CALM1 binding fluorescence, higher = more signal.
Experiment [15] shares this target. Description: calcium-bound CALM1 binders on microarrays, profiling panel, artefact control for SMM control-protein annotation, biochemical, small-molecule microarray, Cy5-labelled CALM1, plus calcium (AID 1112).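 Note: score merges spot fluorescence with signal to noise from triplicate slides.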 As to conditions: Cy5-CALM1 binding fluorescence, higher = more signal.
Experiment [16] can be described thus: small-molecule microarray binders of probe aWnt5a, primary screen, biochemical, biotinylated probe, 635/667 nm fluorescence (AID 1113).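 Note: score merges 667 nm fluorescence intensity with signal-to-noise per printed feature.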 As to conditions: higher = more signal.
Experiment [17] can be described thus: small-molecule microarray binders of probe aShh, primary screen, biochemical, biotinylated probe, 635/667 nm fluorescence (AID 1114).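 Note: probe is biotin-labelled aShh protein from a stem cell growth factor screen; measures binding of labelled protein to compounds printed on the slide; score merges feature fluorescence at 667 nm with signal-to-noise.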 The following applies: higher = more signal.
Experiment [18] can be described thus: small-molecule microarray binders of probe aNog, primary screen, biochemical, biotinylated probe, 635/667 nm fluorescence (AID 1115).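 Note: probe is biotinylated aNog protein used at 0.15 µg/mL for 1 h at 4 C; z-score combines 667 nm fluorescence of each spot with its signal to noise.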 As to conditions: higher = more signal.
Experiment [19] concerns the target Torsin-1A-interacting protein 1 (Homo sapiens) (UniProt Q5JTV8). Description: LAP1 binders from COS7 cell lysate, primary screen, small-molecule microarray, 635/667 nm fluorescence (AID 1116). As to conditions: COS7-hLAP1 lysate binding, 635 nm fluorescence, higher = more signal.
Experiment [20] deals with Alpha-bungarotoxin (Bungarus multicinctus) (UniProt P60615). As to the kind of experiment: alpha-bungarotoxin binders on microarray, profiling panel, artefact control for SMM control protein annotation, biochemical, small-molecule microarray, Alexa647 label, 635/667 nm fluorescence (AID 1117). As to conditions: alpha-BTX-A647 binding fluorescence, higher = more signal.
Sequence of Alpha-bungarotoxin (Bungarus multicinctus) (P60615 whole entry, looked up): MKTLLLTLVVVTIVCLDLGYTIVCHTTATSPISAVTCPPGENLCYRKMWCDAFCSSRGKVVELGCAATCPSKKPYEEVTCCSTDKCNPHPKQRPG

Sequence of Torsin-1A-interacting protein 1 (Homo sapiens) (Q5JTV8 whole entry, looked up): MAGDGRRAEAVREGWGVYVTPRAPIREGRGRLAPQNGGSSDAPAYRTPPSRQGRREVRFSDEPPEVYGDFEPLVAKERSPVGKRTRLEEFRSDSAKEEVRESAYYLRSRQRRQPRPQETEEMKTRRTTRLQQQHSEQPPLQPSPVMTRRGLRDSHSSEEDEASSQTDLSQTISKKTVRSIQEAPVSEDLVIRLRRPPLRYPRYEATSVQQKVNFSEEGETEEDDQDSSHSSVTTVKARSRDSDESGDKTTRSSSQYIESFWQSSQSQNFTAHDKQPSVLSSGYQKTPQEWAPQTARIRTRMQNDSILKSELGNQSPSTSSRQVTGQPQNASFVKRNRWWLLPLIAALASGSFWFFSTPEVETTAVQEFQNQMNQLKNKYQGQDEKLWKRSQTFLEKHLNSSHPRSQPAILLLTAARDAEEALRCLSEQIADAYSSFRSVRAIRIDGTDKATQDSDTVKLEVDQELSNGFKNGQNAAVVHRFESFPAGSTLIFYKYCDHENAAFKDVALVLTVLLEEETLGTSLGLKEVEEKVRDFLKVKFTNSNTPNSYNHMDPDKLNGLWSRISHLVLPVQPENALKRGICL
Sequence of Dickkopf-related protein 1 (Homo sapiens) (O94907 whole entry, looked up): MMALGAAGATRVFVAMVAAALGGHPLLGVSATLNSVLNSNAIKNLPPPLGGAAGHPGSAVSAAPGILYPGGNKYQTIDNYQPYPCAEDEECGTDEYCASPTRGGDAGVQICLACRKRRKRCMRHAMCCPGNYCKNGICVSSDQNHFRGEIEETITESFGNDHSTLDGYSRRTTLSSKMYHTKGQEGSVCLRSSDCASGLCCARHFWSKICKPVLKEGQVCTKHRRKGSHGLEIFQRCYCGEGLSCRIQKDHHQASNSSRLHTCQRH

For the compound `Cc1ccc(S[C@]2(C(=O)O)CC(=O)N(C3Cc4ccccc4C3)[C@@H]2c2ccc(CO)cc2I)cc1`, the composite z-score was 0.787 in experiment [1]; 0.425 in experiment [2]; 1.05 in experiment [3]; -0.345 in experiment [5]; -0.695 in [6]; -1.04 in experiment [7]. Further, the composite z-score was -0.75 in experiment [8]; -0.649 in [9]; 1.11 in experiment [10]; -0.104 in [11]; -0.67 in experiment [13]; -0.212 in [14]. The composite z-score in [15] is -0.196; in [16], -0.117; in experiment [17], -0.156; in [18], 0.22; in experiment [19], 0.365; in experiment [20] it was 0.835. For the same compound, the z-score was -0.0201 (inactive) in [4] and -0.517 in [12].
Turning to `COc1cc2c(cc1OC)CN(C(=O)[C@@H]1[C@H]3C(=O)O[C@H](c4ccccc4)[C@H](c4ccccc4)N3[C@H](c3ccccc3OCCO)[C@@]13C(=O)Nc1ccc(C#CCNC(N)=O)cc13)CC2`, the composite z-score in experiment [1] was determined as 1.58; in experiment [2], 0.0627; in experiment [3], 0.281; in experiment [5], 0.518; in experiment [6], 1.08; in experiment [7], 0.245. In addition, the composite z-score amounted to 0.445 in experiment [8]; 0.208 in experiment [9]; 0.922 in experiment [10]; 0.644 in experiment [11]; 0.17 in experiment [13]; 1.36 in experiment [14]. Also, the composite z-score in experiment [15] was 0.478; in experiment [16], 0.0744; in experiment [17], 0.155; in experiment [18], 1.12; in [19], 1.29; in experiment [20], 1.9. Further, the results for the z-score in experiment [4] and in experiment [12] were 0.095 (inactive) and -1.01, respectively.
With `CCCCCCc1nc(CCCc2cc3c(c(CCCCCC)n2)[Si](C(C)C)(C(C)C)OC3)cc2c1[Si](C(C)C)(C(C)C)OC2`, the composite z-score was -0.432 in [1]; -0.33 in experiment [2]; -0.138 in [3]; -0.408 in experiment [5]; -0.242 in experiment [6]; -0.0687 in [7]. The composite z-score in experiment [8] was -0.176; in experiment [9] it was 0.279; in [10], 1.49; in [11], -0.893; in [13], -0.116; in [14], -0.63. For the same compound, the composite z-score in experiment [15] is -0.0511; in experiment [16] it was -0.1; in [17], 0.214; in experiment [18], -0.303; in [19] it was -0.386; in experiment [20] it was -0.325. Also, the results for the z-score in experiment [4] and in [12] were 0.775 (inactive) and -3.46, respectively.
`[N-]=[N+]=NCc1ccccc1[C@@H]1OC(c2ccc(OCCCO)cc2)=N[C@]1(Cc1ccccc1)C(=O)N1CCCCC1`: the composite z-score is 1.36 in experiment [1]; 0.792 in [2]; 0.63 in experiment [3]; 1.32 in experiment [5]; 1.18 in [6]; -0.167 in [7]. Moreover, the composite z-score in [8] was 0.584; in experiment [9] it was 0.118; in experiment [10] it was 0.407; in experiment [11], 1.39; in experiment [13], 0.232; in experiment [14], 1.4. Besides, the composite z-score in experiment [15] was 0.955; in experiment [16] it was 0.0136; in experiment [17] it was 0.369; in [18] it was 0.733; in experiment [19], 1.27; in [20], 1.14. The z-score is -0.276 (inactive) in experiment [4] and -2.79 in experiment [12].
As for `[N-]=[N+]=Nc1ccccc1[C@H]1OC(c2ccc(OCCCO)cc2)=N[C@@]1(CCS(=O)(=O)c1ccccc1)C(=O)O`, the composite z-score in experiment [1] was 1.31; in [2] it was 0.503; in experiment [3], 1.14; in experiment [5], 0.104; in experiment [6] it was -0.359; in experiment [7], -0.18. Besides, the composite z-score is -0.116 in [8]; -0.601 in experiment [9]; 1.25 in experiment [10]; 0.447 in experiment [11]; -0.512 in experiment [13]; 1.16 in experiment [14]. Besides, the composite z-score in experiment [15] is 0.373; in [16], -0.131; in experiment [17] it was 0.0278; in [18], 1.01; in experiment [19], 2; in experiment [20], 0.582. The z-score in experiment [4] is -0.433 (inactive); in [12], 0.86.
Turning to `[N-]=[N+]=NCc1ccccc1C[C@@]1(C(=O)N2CCOCC2)N=C(c2ccc(OCCCO)cc2)O[C@@H]1c1ccccc1CN=[N+]=[N-]`, the composite z-score was 1.63 in [1]; 1.22 in experiment [2]; 1.37 in experiment [3]; 1.46 in experiment [5]; 0.965 in experiment [6]; 0.422 in experiment [7]. For the same compound, the composite z-score is 0.656 in experiment [8]; -0.0757 in experiment [9]; 0.811 in [10]; -0.422 in [11]; -0.269 in experiment [13]; 2.2 in experiment [14]. The composite z-score is 1.06 in experiment [15]; 0.324 in experiment [16]; 0.167 in experiment [17]; -0.434 in experiment [18]; 1.27 in [19]; 2.21 in [20]. For the same compound, the z-score in experiment [4] was -0.429 (inactive); in experiment [12] it was -2.43.
